# hcDAF12 agonist: activates DAF-12 receptor from parasite H. contortus | HEK293 hcDAF-12 lit1-tk-luc reporter, luminescence; 0% DMSO, 100% Δ7-dafachronic acid | activation, % at 6.8 µM | 1.4% of 370,000 active;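 active means activation above the mean of all tested compounds plus 3 SD, cut at about 5.5% in these data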;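 further: 100% = response to 3 µM Δ7-dafachronic acid high control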
# ssDAF12 agonist: activators of S. stercoralis DAF-12 nuclear receptor. activation, % at 6.8 µM. HEK293 ssDAF-12/GRIP1 lit1-tk-luc reporter, luminescence; % of 3 µM dafachronic acid response. 1% of 370,000 active;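 active means activation above the mean over all tested compounds plus 3 SD, cut at about 0.9% in these data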;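 further: 0% = DMSO-only wells and 100% = 3 µM delta7-dafachronic acid wells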
# DAX1 inh-1: inhibits human nuclear receptor DAX1 | P51843 | HEK293 Gal4-DAX1 luciferase reporter, luminescence | inhibition, % at 6.75 µM | 0.99% of 340,000 active;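 active means inhibition above the mean over all tested compounds plus 3 SD, cut at about 4.2% in these data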;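 further: 0% = DAX1-transfected cells with DMSO and 100% = empty-vector control cells with DMSO; inhibition shows as a rise in luminescence from relieved DAX1 repression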
# DAX1 inh-2: inhibitors of DAX1 repression of SF-1 activated StAR promoter | HEK293T StAR-luciferase reporter, SF-1/DAX-1 repression relief | inhibition, % at 6.8 µM | 1.1% of 370,000 active;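 active means inhibition above the mean over all tested compounds plus 3 SD, cut at about 3.6% in these data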;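 further: 0% = DAX-1 cells with DMSO and 100% = cells lacking DAX-1 with DMSO; higher inhibition means more luminescence from relief of DAX-1 repression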
# hgDAF12 agonist: agonists of H. glycines DAF-12 nuclear receptor | activation, % at 6.8 µM | HEK293 GAL4-hgDAF12 UAS-luciferase reporter, agonist luminescence; normalized to butyrate control | 1.8% of 370,000 active | AID 687014;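 active means activation above a cutoff set at the mean of all screened compounds plus 3 SD, cut at about 10% in these data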;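 further: 0% = DMSO wells and 100% = sodium butyrate wells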
# AHR act: activates the human aryl hydrocarbon receptor; AHR-responsive luciferase reporter cells, luminescence; 2.5% of 320,000 active; P35869; AID 2796; activation, % at 5 µM; in the data active means activation above about 47%;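 further: 0% = vehicle wells and 100% = reference agonist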
# * = called active by the depositor; nt = no result given. An excerpt weighted towards active compounds, which were near 5.7% of everything screened.
SMILES,hcDAF12 agonist,ssDAF12 agonist,DAX1 inh-1,DAX1 inh-2,hgDAF12 agonist,AHR act
C/C(=N\NC(=O)c1ccc(Cl)cc1)c1ccc(Br)s1,-1,-1,-1,1,5,15
COc1cccc(C(=O)NCCC2=CCCCC2)c1,4,0,-2,3,12*,14
CC(C)c1ccc(NC(=O)C2Cc3c(-c4cccc(F)c4)ccnc3O2)cc1 (stereo not drawn),-3,-2,nt,-3,-7,nt
CCN(CC)S(=O)(=O)c1ccc2c(c1)c(=O)c(C(=O)N1CCN(c3ccccn3)CC1)cn2C,-3,-1,0,0,-2,7
CC(=O)[C@@H]1[C@@H](C(=O)c2ccc(F)cc2)[C@]2(C(=O)Nc3ccccc32)[C@H]2C=Cc3cc(F)ccc3N12,3,1.5*,-1,0,-1,12
CC(=O)OCC(OC(C)=O)C(OC(C)=O)C(OC(C)=O)C(=O)Nc1cccc(C)c1 (stereo not drawn),-1,-1,1,0,1,4
COc1ccc(/C=C/C(=O)NC(=S)N2CCN(c3ccccc3OC)CC2)cc1,2,-1,5.5*,1,0,3
CN1C(=O)/C(=C2\SC(N)=NC2=O)c2ccccc21,1,-1,-1,0,-1,73*
COc1ccc(NC(=O)Cc2c(Sc3ccccc3)c3ccccc3n2C)cc1,4,0,-1,1,0,13
CC(C)[C@H](NC(=O)Cc1ccccc1)C(=O)OCc1cc(=O)n2c(n1)sc1ccccc12,3,1.1*,0,0,4,3
CN(C)S(=O)(=O)c1cc(NC2CC(=O)N(c3ccc(F)cc3)C2=O)ccc1Cl (stereo not drawn),-1,-1,10*,0,-3,0
CCN(CC)CCn1c(NC(=O)c2ccc(Cl)cc2)nc2ccccc21,5.7*,1.0*,0,1,4,16
CN1CCSc2ccc(C(=O)NCc3ccccc3F)cc21,1,0,0,1,6,78*
CCNC(=S)NNC(=O)CC(C)C,0,-2,6.7*,0,-1,2
COc1cccc(NC(=O)CSCc2nc3sc(C)c(C)c3c(=O)[nH]2)c1,-2,0,1,1,2,nt
COc1ccc(-n2nnnc2SCC(=O)Nc2ccccc2N2CCOCC2)cc1OC,2,-1,4.3*,0,0,3
Cn1cccc1/C=N/NC(=O)c1ccncc1,6.2*,-1,nt,0,-1,9
CCN1CCN(c2ccc(N=Cc3ccccc3O)cc2)CC1,2,0,1,0,0,1
c1ccc(OCCSc2nc3ccccc3[nH]2)cc1,-1,-1,4.7*,0,1,-4
O=C1NC2=C(C(=O)CCC2)C(c2ccc(OC(F)F)cc2)N1 (stereo not drawn),3,-1,0,0,0,-1
CC(C)NS(=O)(=O)c1ccc(CCC(=O)N2CCCCC2)cc1,-2,-1,0,0,-1,0
Cn1c(=O)c2cc(NC(=O)Nc3cccnc3)ccc2n1Cc1cccc(C(F)(F)F)c1,-2,-2,nt,0,0,nt
O=C(/C=C/c1cc(Br)ccc1F)Nc1cccnc1,-2,-1,2,0,5,20
COc1cc(C=O)ccc1OCc1ccc(Cl)nc1,0,-1,2,1,11*,-1
Nc1ncnc2c1nc(Sc1ccc(Cl)cc1)n2[C@@H]1O[C@@H]2COP(=O)(O)O[C@H]2[C@H]1O,-3,-2,0,0,-4,1
SMILES,hcDAF12 agonist,ssDAF12 agonist,DAX1 inh-1,DAX1 inh-2,hgDAF12 agonist,AHR act
COc1ccc(NC(=S)NC(=O)c2ccc(Br)o2)cc1,1,0,1,1,11*,5
CCOc1cc(CN2CCCCCC2)ccc1OC,-2,-1,-2,0,-1,1
CCOc1ccc(/C=N/NC(=O)c2cc3c(OC)cc(OC)c(OC)c3[nH]2)cc1,-2,-2,-2,-2,-2,48*
CCN(CC)C(=S)SCC(=O)c1ccccc1,2,0,4,2,11*,5
CSc1nc(N)n2nccc2n1,6.2*,-1,nt,0,0,nt
COCCNC(=O)CCC(=O)NNc1nc2ccccc2c2nc(-c3ccccc3)nn12,2,-1,0,0,0,60*
CCCNc1nc2ccccc2c(=O)[nH]1,1,-1,-1,0,-4,3
COc1ccc(S(=O)(=O)N(C)C[C@H]2Oc3ccc(NC(=O)Nc4ccc(C(F)(F)F)cc4)cc3C(=O)N([C@H](C)CO)C[C@@H]2C)cc1,0,-1,0,0,-1,2
Brc1ccc(C2=CC(c3ccco3)n3nnnc3N2)cc1 (stereo not drawn),2,0,1,0,2,52*
CC(C)(C)c1ccc(C(=O)NC(=S)Nc2nc3c(s2)CCCC3)cc1,-4,-3,1,-2,-14,19
CCC(C)N1C(=O)S/C(=C/c2ccc(N3CCOCC3)cc2C)C1=O (stereo not drawn),-2,-2,2,-1,4,-4
COc1ccc(NC(C)=O)cc1S(=O)(=O)Nc1ccc(C(=O)N2CCCC2)cc1,1,-1,4.4*,0,-1,1
Cc1cc2nc(-c3ccc(Cl)cc3)c(Cc3cccc(Cl)c3)n2c(C)c1Br,3,1.1*,nt,2,3,nt
O=C(Cn1nnc(-c2ccc(F)cc2)n1)NC(=O)NC1CCCCC1,-1,-2,2,-1,0,nt
Cc1ccc(O)c(-c2cc(-c3cccc(F)c3)n[nH]2)c1,5,1,0,1,8,56*
Cc1ccc(/C=C2\SC(=S)N(CCC(=O)N3CCOCC3)C2=O)cc1,2,-1,-1,-1,0,0
CCC(=O)C1CCCN(C(=O)c2ccc(OC)c(OC3CCN(C(C)=O)CC3)c2)C1 (stereo not drawn),0,-1,1,-1,-1,1
Cc1ccc(NC(=O)CSc2nnc(-c3cccnc3)n2-c2ccc(C)cc2)cc1,-2,-1,0,0,-2,4
Nc1[nH]nc2nnc(-c3c(-c4ccccc4)nn4ccccc34)cc12,-2,-2,nt,nt,-3,nt
O=C(NCc1ccccc1)c1nc2ccccc2s1,1,-2,1,-1,2,-1
COCCN1Cc2cccc(C(=O)Nc3cc(OC)ccc3OC)c2C1=O,-2,-1,0,-1,0,48*
Cc1ccnc(Nc2nc(-c3sc(C)nc3C)cs2)c1,-4,-3,-6,-2,-4,3
Cc1cc(C(=O)N2CCC(CO)(Cc3cccc(C(F)(F)F)c3)CC2)n[nH]1,-1,-1,-1,0,-2,3
Cc1nn(C)cc1S(=O)(=O)N1CCN(c2ccccc2)CC1,-1,0,1,0,-1,-1
CCCCNC(=O)C[C@@H]1C[C@@]2(C(=O)OC)CCCCC=C2N(CCc2ccc(OC)c(OC)c2)C1=O,-3,-1,nt,1,-3,nt
Cc1ccc(C(=O)CC(=O)c2cc(Cl)ccc2O)cc1,3,1.1*,2,3,9,4
Cc1ccc2nc(CN(C)C(=O)[C@H](CCc3ccccc3)NC(=O)[C@H]3O[C@@H](n4cnc5c(N)ncnc54)[C@H](O)[C@@H]3O)[nH]c2c1,0,-1,nt,1,0,nt

# Screening results: PubChem BioAssay, The Scripps Research Institute Molecular Screening Center
